# Source: PubChem BioAssay
# D3 ag: agonists of human D3 dopamine receptor; D3R DiscoveRx beta-arrestin cells, luminescence, 90 min; max activation, %; AID 652048; actives 0.58% (n = 410,000); P35462; in the data active = max activation above about 30%
# Target sequence (P35462 whole entry, looked up): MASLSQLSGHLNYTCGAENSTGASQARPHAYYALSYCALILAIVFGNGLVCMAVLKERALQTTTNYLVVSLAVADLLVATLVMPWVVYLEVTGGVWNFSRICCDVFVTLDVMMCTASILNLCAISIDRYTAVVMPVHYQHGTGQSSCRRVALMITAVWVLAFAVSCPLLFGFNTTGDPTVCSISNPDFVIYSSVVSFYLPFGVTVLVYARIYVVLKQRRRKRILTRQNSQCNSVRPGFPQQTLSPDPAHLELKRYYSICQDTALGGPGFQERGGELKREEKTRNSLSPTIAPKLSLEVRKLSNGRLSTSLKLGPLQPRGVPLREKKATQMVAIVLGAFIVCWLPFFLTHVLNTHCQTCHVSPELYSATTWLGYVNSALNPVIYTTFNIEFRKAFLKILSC
#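 Agonist mode: compounds and dopamine controls were applied to plated cells for 90 min at 37 degrees C after an overnight attachment at 1500 cells/well. Luminescent read-out followed 30 - 60 minutes at room temperature with DiscoveRx detection reagent.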
# D3 antag: antagonists of human D3 dopamine receptor. AID 652054. D3R cells, DiscoveRx beta-arrestin luminescence, antagonist mode; stronger effect = lower value. actives 2.5% (n = 360,000). max response, negative = inhibition, %; in the data active = max response below about -50%; inconclusive = no clear call, values can overlap the other calls
#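 Cells expressing the human receptor were seeded at 1500 cells/well, incubated overnight at 37 degrees C in 5% CO2, then exposed to library compounds with dopamine controls for 90 minutes at 37 degrees C before luminescent detection.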
# B2AR arrestin: beta2AR (human) beta-arrestin recruitment activity. P07550. beta-arrestin recruitment to beta2AR, cell-based reporter. Potency, µM (titrated, usually from 46.1 µM), hits mostly activators. actives 0.02% (n = 330,000). AID 492947; active = well fitted activation curve with a large enough effect; inconclusive = small, poorly fitted or top-dose-only effect; note: nearly all actives have a fitted effect of over 65% in size
# TSHR antagonist: blocks TSH signaling through the human TSH receptor. P16473. TSHR-expressing cells, TSH-stimulated cAMP HTRF, 2 h; stronger effect = lower value. activity change, negative = inhibition, % at 11.5 µM. actives 0.2% (n = 330,000);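 active = activity change below a set negative limit, meaning inhibition stronger than a set level, cut at about -70% in these data; inconclusive = activity change between two set negative limits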
#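 TSHR-expressing cells, 200/well, pre-treated with compound, then stimulated with EC80 TSH (4nM final) for 2 hours at 37 deg C. cAMP measured by competitive HTRF: anti-cAMP cryptate antibody in lysis buffer plus cAMP-d2, read after 30 minutes at room temperature.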
# A number is an active result; – = inactive; ? = inconclusive; · = no result shown; ! = not confirmed by another sample. Most compounds without a hit are left out; they make up all but 2.9% or so of the library.
SMILES,D3 ag,D3 antag,B2AR arrestin,TSHR antagonist
CCN(CC)c1cc(C)c2cc(NC(=O)c3ccccc3Cl)ccc2n1,–,·,·,·
COC(=O)[C@@H]1[C@@H](C#N)C2(c3ccccc3-c3ccccc32)N(c2ccc(Cl)cc2)N1C#N,–,-54,–,–
CC1=C(C)/C(=N\OS(=O)(=O)c2ccccc2)C=CC1=O,–,-89,?,–
O=C(c1ccco1)N1CCN(CCCCN2C(=O)c3ccccc3C2=O)CC1,57.1,–,–,–
O=C(NCc1ccc(F)cc1)c1cc(C2CCCCN2S(=O)(=O)Cc2ccccc2)on1 (stereo not given),–,-99.1,·,·
CC(CN(C)Cc1ccccc1)OC(=O)c1ccc(F)cc1 (stereo not given),–,-69,–,–
COc1ccc2c(c1)c1c(c(=O)n(-c3ccccc3C)c(=O)n1C)n2C,–,·,·,·
CC(C)(C)NC(=S)NNC(=O)c1cccc(Br)c1,–,–,6.31µM,–
CCCCn1c(-c2cccc(Br)c2)nc2cc3[nH]c(=O)c(C(C)C)nc3cc21,62.5,–,–,–
Cn1[nH]c(C(F)(F)F)c(C=Nc2ccc(Cl)cc2)c1=O,–,-62.7,–,–
C(=C\c1ccccc1)/CN1CCN(C(c2cccc3ccccc23)c2nnnn2Cc2ccccc2)CC1 (stereo not given),–,?,·,·
COc1cccc(/C=N/NC(=O)CSc2nnc(C)n2-c2ccccc2)c1O,–,–,–,–
Cc1ccsc1/C=C/C1=NCCCN1C,–,-52!,–,–
FC(F)(F)c1nnc(-c2ccccc2)nc1Sc1ccccc1,–,?,–,–
Cc1[nH]n(-c2ccccc2)c(=O)c1C1(C(F)(F)F)C(=O)N(c2ccc(F)cc2)C2=C1C(=O)CC(C)(C)C2 (stereo not given),–,-70.6,–,–
COc1cc(C=O)ccc1OCCOc1ccccc1[N+](=O)[O-],–,-61.7,–,–
Cc1ccc(CNC(=O)C2CCCN(S(=O)(=O)c3cccc4nsnc34)C2)cc1 (stereo not given),–,·,·,·
COc1cccc(NC(=O)C(=O)NCC(c2ccc3c(c2)OCO3)N2CCOCC2)c1 (stereo not given),–,·,·,·
COc1ccc(NC(=O)N(Cc2nnc3n2CCCCC3)c2ccc(OC)c(Cl)c2)cc1,–,·,·,·
CCCc1nnc(NC(=O)c2nc(S(=O)(=O)Cc3ccc(C)cc3)ncc2Cl)s1,–,-65,–,–
COc1cc(C(C)=O)ccc1OCC(O)CN1CCN(c2cc(C)cc(C)c2)CC1 (stereo not given),–,-55.5,–,–
C(=N\Nc1nc(N2CCCCCC2)nc(N2CCCCCC2)n1)/c1ccccc1,–,–,–,–
COc1ccc(CNC(=O)CN(c2ccccc2OC)S(=O)(=O)c2ccc(C)cc2)cc1,–,·,·,·
O=C(COc1ccc(Br)cc1Cl)Nc1ncn[nH]1,–,·,·,·
O=S(=O)(Nc1cccc(-c2ccc(N3CCCCCC3)nn2)c1)c1ccc(F)cc1,–,–,–,-83
SMILES,D3 ag,D3 antag,B2AR arrestin,TSHR antagonist
Cc1cccc(OCC(O)CN2C(C)(C)CC(O)CC2(C)C)c1 (stereo not given),–,–,·,·
COc1ccc(-c2nc(CN3CCN(Cc4cccc(F)c4)CC3)c(C)o2)cc1,–,–,–,–
CCOC(=O)/C=C/C(=O)Nc1ccc(S(=O)(=O)Nc2c(C)cc(C)cc2C)cc1,–,?,–,–
Cc1ccc2[nH]c(CN3CCC(CO)(CC4CCCCO4)CC3)c(C)c2c1 (stereo not given),–,-61.0,–,–
Cc1nc(N2CCN(Cc3ccccc3)CC2)nc2c1CCC2,–,-67.2,–,–
Cc1cc(S(=O)(=O)Nc2ccc3oc4c(c3c2)CCCC4)ccc1Cl,–,·,·,·
CC(=O)c1ccc(OCC(O)CN2CCOCC2)cc1 (stereo not given),–,–,–,–
COc1ccc(-c2nn(-c3cccc(F)c3)c3c2cnc2cc(OC)c(OC)cc23)cc1,–,·,·,·
C/C(=C\c1ccccc1)CN1CCN(c2ccccc2F)CC1,–,-82,·,·
O=C(Cc1ccccc1)N1CCC(c2nc(-c3ccc(F)cc3)no2)CC1,31,–,–,–
CCOc1cccc(-c2nnc3sc(COc4ccccc4)nn23)c1,37.6,–,–,–
Cc1ccccc1N1CCN(C2CCCN(C(=O)CCC3(C)CC3)C2)CC1 (stereo not given),–,-64.4,–,–
COc1cccc(-n2c(SCC(=O)Nc3ccc4c(c3)OCO4)nc3c([nH]c4ccccc43)c2=O)c1,–,·,·,·
CC1=CC2=C(OC1N(C)C)c1cccc3cccc(c13)C2=O (stereo not given),–,-52,–,–
Cc1cc(OC(=O)c2ccccc2Cl)cc(=O)n1C,35,–,–,–
